Measurements as given in PubChem BioAssay (NCATS).
Records with an inconclusive call do not appear. Where a call stands in place of a potency, no number is given. Activity calls are given as the source filed them. Unless noted, the call rests on the fitted dose curve; in most records, active means well fitted curve in the direction sought with a large enough effect; inconclusive means small, poorly fitted or top-dose-only effect, or another doubt; inactive means no such curve, though single readings can be large; an effect the other way counts as inactive or inconclusive.

Columns and labels:
[1] = Cytometric Cell-Based qHTS for Inhibitors of the mTORC1 Signaling Pathway in MEF (Tsc2-/-, p53-/-) Cells (AID 2660); details: mTORC1 pathway cytometry; series mostly up to 38.3 µM;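 further: Tsc2 and p53 null MEFs carrying empty vector with compound for 24 h; percent of cells above a phospho-rpS6 to PI ratio cutoff in each well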
How it was run: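 Readout: Alexa-488 phospho-rpS6 (Ser235/236) intensity divided by PI intensity, thresholded against 7.5 nM rapamycin wells and reported as % positive cells. PI cell count served as the viability measure. Compound exposure was 24 hrs at 37 degree Celsius.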

[2] = High Content Imaging Cell-Based qHTS for Inhibitors of the mTORC1 Signaling Pathway in MEF Cells (AID 2667); details: series mostly up to 38.3 µM; further: potency means the concentration at half of the fitted maximal effect
How it was run: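 MEF (Tsc2-/-, p53-/-, WT Tsc2 re-expressed); cpd 24 h, 37 °C; PFA fix; Alexa-488 anti-p-rpS6 Ser235/236, PI, Hoechst; IN Cell imaging; Hoechst/Alexa-488 intensity ratio; % active cells, thresholds set from rapamycin and DMSO wells.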

[3] = Cytometry Cell-Based qHTS for Inhibitors of the mTORC1 Signaling Pathway in MEF cells (AID 2668); details: mTORC1 pathway readout; series mostly up to 38.3 µM; further: potency means the concentration at half of the fitted maximal effect
How it was run: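 Tsc2-/-, p53-/- MEFs re-expressing WT Tsc2; cpd 24 hrs, 37 degree Celsius; PFA fix, Alexa-488 p-rpS6 (Ser235/236) Ab 2 hrs RT, PI counterstain; Acumen 488nm scan; p-S6/PI ratio → % positive cells; PI count = viability.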

[4] = qHTS Assay for Identification of Small Molecule Inducers of Hypoxia Response (AID 2120; active means well fitted curve in the direction sought with a large enough effect in the signal ratio, with a control signal flat, not every such curve was filed as active; the % refers to the signal ratio); details: hypoxia response reporter cells, beta-lactamase ratio readout; series mostly up to 104 µM
How it was run: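 Induction of beta-lactamase reporter activity was measured in CellSensor HRE-bla ME-180 cells after 17 h compound treatment at 37 degrees C, using CCF4 substrate and the 460nm/530nm emission ratio to derive AC50 values.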

[5] = Validation screen for inhibitors of Lassa infection (AID 463096; calls by dose curve); details: Lassa virus infection, cell-based; series mostly up to 46.1 µM

CC[C@@H](C(N)=O)N1CCCC1=O
Potency [1]: inactive
Potency [2]: inactive
Potency [3]: inactive

Nc1ccc(Cl)cc1
outcome [4]: inactive

CCCCC(CC)COC(=O)c1ccccc1C(=O)OCC(CC)CCCC (stereo unspecified)
outcome [4]: inactive

OCCCBr
outcome [4]: inactive

CCCCOC(=O)c1ccccc1C(=O)OCc1ccccc1
outcome [4]: inactive

C/C=C(/C)C(=O)O[C@H]1C(C)=C2[C@H]([C@@H]1OC(=O)CCCCCCC)[C@@](C)(OC(C)=O)C[C@H](OC(=O)CCC)[C@@]1(O)[C@H]2OC(=O)[C@@]1(C)O
Potency [2]: 3.7 nM (active)
Potency [3]: 8.3 nM (active)

CC(=O)Oc1ccccc1C(=O)O
Potency [5]: inactive

COc1ccc(C(c2ccc(OC)cc2)C(Cl)(Cl)Cl)cc1
outcome [4]: inactive
